Assay outcomes as filed in PubChem.
An excerpt weighted towards active compounds, which were near 9.2% of everything screened.
Rab9 promoter act: activators of Rab9 promoter. Huh7 Rab9 promoter-luciferase reporter, luminescence, 24 h. Potency, µM (series often up to 9.22 µM), usual class: activators. hit rate 2.8% among 320,000. AID 485297; further: nearly all actives have a fitted effect of over 60% in size
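Huh7 cells stably carrying Rab9 promoter–luciferase reporter, plated 1500 cells/well, compound added after 2 h and incubated 24 h at 37 °C; luciferase luminescence then read after 10 min with detection reagent.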
FLuc counter: firefly luciferase modulation, counter-screen for miR-21 project; Potency, µM (titrated, usually from 57.5 µM), most hits filed as inhibitors; AID 588342; purified FLuc, Km substrates, luminescence inhibition; hit rate 6.9% among 360,000; further: nearly all actives have a fitted effect of over 55% in size
Target sequence (P08659 whole entry, looked up): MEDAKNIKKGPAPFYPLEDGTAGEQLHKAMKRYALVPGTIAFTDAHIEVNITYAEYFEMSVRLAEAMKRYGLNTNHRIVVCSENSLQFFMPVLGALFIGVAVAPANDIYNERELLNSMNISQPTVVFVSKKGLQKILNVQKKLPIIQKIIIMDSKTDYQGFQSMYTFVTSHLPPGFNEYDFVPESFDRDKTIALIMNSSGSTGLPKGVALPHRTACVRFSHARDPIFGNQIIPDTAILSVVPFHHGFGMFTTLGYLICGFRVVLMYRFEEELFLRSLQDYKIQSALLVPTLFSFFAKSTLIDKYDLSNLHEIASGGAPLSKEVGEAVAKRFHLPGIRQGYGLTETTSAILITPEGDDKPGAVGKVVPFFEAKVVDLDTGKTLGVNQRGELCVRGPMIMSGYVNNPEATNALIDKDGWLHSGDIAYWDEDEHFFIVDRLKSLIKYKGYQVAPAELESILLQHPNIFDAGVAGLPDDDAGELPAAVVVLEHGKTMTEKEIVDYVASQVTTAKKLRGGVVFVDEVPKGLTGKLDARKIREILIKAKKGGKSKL
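Purified P. pyralis luciferase (10nM final) with 10uM D-luciferin and 10uM ATP (Km levels) in 50mM Tris acetate pH 7.5, 10mM Mg acetate, 0.01% Tween-20, 0.05% BSA; qHTS 6-point titration, ~60 µM downward; luminescence read.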
ELG1 DNA repair: blocks ELG1-dependent DNA repair in HEK293T cells | Potency, µM (titrated, usually from 46.1 µM), hits mostly inhibitors | hit rate 2.3% among 330,000 | HEK293T ELG1-luciferase reporter, luminescence, 16 h; DNA damage induced by 5-fluorouridine; further: nearly all actives have a fitted effect of over 55% in size
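Overnight (16 hr) co-exposure of 2,000 cells/well to 5-fluorouridine and compound at 37 °C preceded detection. Luciferase was quantified via ONE-Glo luminescence; loss of signal denotes inhibition.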
NPC1 promoter act: activators of NPC1 promoter; Huh7 NPC1 promoter luciferase reporter, 24 h; Potency, µM (doses to about 9.22 µM), hits mostly activators; hit rate 2.4% among 320,000; AID 485313; further: nearly all actives have a fitted effect of over 60% in size
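Stably transfected Huh7 (NPC1 promoter→luciferase), 1500 cells/well in Opti-MEM + 10% FBS, 2 h settle, then compound 24 h at 37 °C. Luminescence after 10 min with Amplite reagent.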
ELG1 genotoxic: inducers of genotoxicity in HEK293T ELG1-luciferase cells. Potency, µM (doses to about 46 µM), usual class: activators. HEK293T ELG1-luciferase reporter, luminescence, 16 h. hit rate 1.3% among 330,000; further: nearly all actives have a fitted effect of over 60% in size
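16 hr compound incubation (37 °C, 5% CO2) of HEK293T cells carrying luciferase-tagged ELG1; luciferase then measured by ONE-Glo luminescence after 30 min at RT.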
SMN2 splice enh: SMN2 splice variant enhancement | HEK293 SMN2-luciferase splicing reporter, luminescence, 30-36 h | Potency, µM (doses to about 46.1 µM), usual class: activators | hit rate 2.8% among 210,000; further: nearly all actives have a fitted effect of over 55% in size
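qHTS luciferase splicing reporter: luminescence rises when SMN2 exon 7 is included in transfected HEK293 cells. Compound exposure lasted 30-36 h at 37C, with 4.5 mM final sodium butyrate as control, followed by a ONE-Glo read.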
Hits are given with their value; - = inactive; ? = inconclusive; . = no result given; [ ] = remark or other dose. The call rests on the fitted dose curve; in most records, active means well fitted curve in the direction sought with a large enough effect; inconclusive means small, poorly fitted or top-dose-only effect, or another doubt; inactive means no such curve, though single readings can be large; an effect the other way counts as inactive or inconclusive.

SMILES | Rab9 promoter act | FLuc counter | ELG1 DNA repair | NPC1 promoter act | ELG1 genotoxic | SMN2 splice enh
Nc1c(Cl)ncnc1NCCO | - | - | - | - | - | .
NC[C@H]1O[C@H](n2cnc3c(N)ncnc32)C[C@@H]1O | . | . | . | . | . | -[9.22 µM]
COc1ccc(CNC(=O)CN(c2ccccc2OC)S(=O)(=O)c2ccc(C)cc2)cc1 | . | - | . | . | . | .
Cc1ccc(C)c(Nc2c(F)c(F)c(F)c(F)c2C(=O)O)c1 | - | 15µM | - | - | - | -
O=[N+]([O-])c1ccccc1N/N=C\c1ccccc1F | 2.8µM | ? | ? | ? | 5.8µM | .
COc1ccccc1NCC(=O)NC(=O)NC1CCCCC1 | . | . | - | . | - | .
CC(C)(C)c1ccc(C(=O)CCC(=O)OCC(=O)NCCc2ccc(S(N)(=O)=O)cc2)cc1 | - | 12µM | - | - | - | .
c1ccc(OCCCn2nnc(-c3cccnc3)n2)cc1 | - | - | - | - | - | -
C=C(C)CNC(=O)CCc1nnc(C2(c3ccc(Cl)cc3)CCC2)o1 | ? | ? | ? | - | - | .
CCCCc1nc2cc(C(=O)N3CCCC3)ccc2o1 | 2.8µM | ? | ? | ? | ? | .
Cc1cccc(OCCCC(=O)Nc2ccc(Br)cc2)c1 | - | - | - | - | - | -
COc1ccc2cnnc(SCC(=O)Nc3ccccc3)c2c1OC | - | - | ? | - | - | -
NS(=O)(=O)c1ccc(NC2=CC(=O)C(=O)c3ccccc32)cc1 | - | - | 10.3µM | - | - | .
CC(=O)NCCC(=O)Nc1sc2c(c1-c1nc3ccccc3[nH]1)CCCC2 | - | ? | 15µM | - | - | -
CCN(CC)c1ccc(/C=N/NC(=O)c2cnccn2)cc1 | ? | 12µM | ? | - | 12µM | 20µM
CCOC(=O)c1c(C)[nH]c(C)c1S(=O)(=O)N1CCC(C(=O)Nc2ccc(C)c(N(C)C)c2)CC1 | . | - | . | . | . | .
CC1CC2OC(=O)C3(C)CCCC(C)(C23)C1(O)CCc1ccoc1 (stereo not given) | - | - | 15µM | - | - | .
Cc1ccc(/C=C/C(=O)c2ccccc(=O)c2O)cc1C | - | ? | 21µM | - | ? | -
COC(=O)c1sccc1NC(=O)Nc1ccc(C)c(C)c1 | ? | 0.48µM | ? | - | 2.3µM | .
O=c1cc2oc3cc(O)c(O)cc3c(-c3ccccc3O)c-2cc1O | - | ? | ? | - | - | .
COc1ccc(CC(=O)NCCc2ccc(Cl)cc2Cl)cc1 | - | - | - | - | - | -
COc1cc2nc(SCC(=O)Nc3ccccc3C)n3nc(CCn4c(C)nc5ccccc54)nc3c2cc1OC | . | - | . | . | . | -
COc1cccc(/C=N/NC(=O)CCCC(=O)Nc2ccc(Br)cc2)c1 | - | - | - | - | - | -
N/C(CS(=O)(=O)c1ccccc1)=N\OC(=O)c1ccc(F)cc1 | - | - | ? | - | ? | .
COc1ccc(NC(=S)NC(=O)C2CCC2)cc1 | 4.47µM | 16.9µM | ? | ? | ? | .
SMILES | Rab9 promoter act | FLuc counter | ELG1 DNA repair | NPC1 promoter act | ELG1 genotoxic | SMN2 splice enh
CC(=O)Nc1ncc(Cc2cccc(Cl)c2)s1 | - | - | - | - | - | .
COc1ccc(N=Cc2c(O)[nH]c3ccccc23)cc1 | 1.6µM | 2.7µM | ? | 1.6µM | ? | 13µM
Cc1cc(NC(=O)c2ccccc2)ccc1NC(=O)c1ccccc1Cl | - | ? | - | - | - | .
COCCn1c(=O)[nH]c(=O)c2c1nc(-c1ccc(-c3ccc(Cl)cc3[N+](=O)[O-])o1)n2Cc1ccccc1 | - | - | 13µM | - | - | ?
CN(C(=O)COc1ccccc1C(=O)NCCOc1ccccc1)c1ccccc1 | - | ? | 10µM | - | - | -
CCC(=O)N(Cc1ccco1)c1nc(-c2ccc(OC)cc2)cs1 | ? | - | ? | - | - | -
Cc1nc(COC(=O)c2ccc(S(=O)(=O)N3CCCC3)cc2)cs1 | - | - | - | - | - | -
CC1CCN(CC(=O)N2c3ccccc3Sc3cc4ccccc4cc32)CC1 | . | . | . | . | . | -[9.22 µM]
CCOC(=O)Cc1nc2ccccc2[nH]1 | - | - | - | - | - | -
Cc1cc2c(C)nc(-c3ccccc3)nc2o1 | ? | 19µM | ? | ? | 16µM | 28µM
CC1CCc2sc(C(=O)NNS(=O)(=O)c3ccc(F)c(F)c3F)cc2C1 (stereo not given) | - | 11µM | ? | - | - | .
CCOC(=O)c1nc(Nc2cccc(C)c2)c2ccccc2n1 | - | - | 16µM | - | - | -
COc1ccc(-n2nc(C(=O)NCC(=O)N3CCCC(C)C3)c3ccccc3c2=O)cc1 (stereo not given) | - | 5.4µM | - | - | - | .
CC(C)C[C@H](NC(=O)c1nc[nH]c1C(=O)NC1CCN(C(=O)OC(C)(C)C)CC1)C(=O)OC(C)(C)C | - | - | - | - | - | .
CCCOc1ccc(C(=O)Nc2cccc(-c3nc4ccccc4[nH]3)c2)cc1 | . | 4.8µM | . | . | . | ?
Cc1nn2c(C)c(C(=O)NCc3cccc(Br)c3)cnc2c1-c1ccccc1 | . | - | . | . | . | .
CCOC(=O)c1c(NC(=O)c2cc3nc(-c4ccccc4)cc(C(F)(F)F)n3n2)sc2c1CCC(C)C2 (stereo not given) | . | - | . | . | . | .
COc1ccc(/C=C(/CC(=O)NCc2ccc(Cl)cc2)c2nc3ccccc3s2)cc1 | - | - | - | - | - | -
CCOc1ccc(S(=O)(=O)N(C)c2ccc(OCC(=O)N3CCOCC3)cc2)cc1 | - | - | - | - | - | -
COC(=O)CNC(=O)CCc1nnc(C2(c3ccc(Cl)cc3)CCC2)o1 | - | ? | ? | - | ? | .
O=C(Oc1ccccc1)N1CCC[C@@]2(CCN(c3ccccn3)C2)C1 | . | . | . | . | . | -
O=c1cc(-c2ccccc2)oc2cc(O)cc(O)c12 | . | . | . | . | . | 3.98µM
O=c1c2cc(-c3ccccc3)sc2nc2n1N=C(c1ccccc1)CS2 | 1.8µM | 1.9µM | ? | 2µM | - | .
CCCc1nnc(NC(=O)c2cc3ccccc3o2)s1 | 4µM | 13µM | ? | 3.5µM | - | .
Cc1oc(C(C)(C)C)cc1C(=O)Nc1ccc2c(c1)OCO2 | - | ? | - | - | - | .
SMILES | Rab9 promoter act | FLuc counter | ELG1 DNA repair | NPC1 promoter act | ELG1 genotoxic | SMN2 splice enh
COc1ccc2c(c1)c(CC(=O)Nc1nnc(C3CC3)s1)c(C)n2C(=O)c1ccc(Cl)cc1 | - | - | 5.8µM | - | - | .
c1ccc2c(Nc3ccc4c(c3)OCCO4)c3c(nc2c1)CCCC3 | - | - | ? | - | - | .
CSc1nc(-c2ccccc2F)c(C#N)c(=O)n1C | - | - | - | - | - | -
COC(=O)Nc1nc2ccc(S(=O)c3ccccc3)cc2[nH]1 (stereo not given) | . | . | . | . | . | -
CCOc1ccc(S(=O)(=O)NCCC(=O)Nc2cccc(C(=O)OC)c2)cc1 | 3.16µM | - | ? | - | - | .
Cc1ccc(OC(=O)c2ccc(S(=O)(=O)N(C)C)cc2)c(-n2nc3ccccc3n2)c1 | 1.4µM | ? | ? | 4µM | ? | ?
